Reference: the supplement of paper PMC10849652
Targets with a hit are over-represented here; the source holds about 8,800 in all. About 0.5% of all pairs of compound and target were hits.

Columns and labels:
Assay in all cases: log2 fold change, soluble protein after heating vs DMSO (PISA); higher = thermal stabilisation; K562 lysate, 10 uM; active = over 0.2 and 3.5 SD of the protein, either way, in both replicates (recomputed)
alvocidib = compound: CN1CC[C@H](c2c(O)cc(O)c3c(=O)cc(-c4ccccc4Cl)oc23)[C@H](O)C1 [alvocidib]
Procedure, shortened: (§1)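 A 30 min treatment with 10 μM compound was applied to crude K562 extract at 1 mg/mL protein in PBS pH 7.4 with 1 mM MgCl2. Heating for 3 min spanned 48°C-58°C, after which aliquots were pooled, adjusted to 0.5% NP-40 at 4°C and spun at 21,000xg for 90 min. TMTpro 16plex LC-MS/MS of the supernatant, with channel sums equalised, gave values recorded as log-two fold change in thermal stability against solvent controls, from duplicates.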

Tubastatin A = compound: CN1CCc2c(c3ccccc3n2Cc2ccc(C(=O)NO)cc2)C1 [Tubastatin A]
Procedure, shortened: as §1

[1] = compound: CNC(=O)C1=CC=CC=C1NC2=NC(=NC=C2Cl)NC3=C(C=C(C=C3)N4CCOCC4)OC
Procedure, shortened: as §1

defactinib = compound: CNC(=O)c1ccc(Nc2ncc(C(F)(F)F)c(NCc3nccnc3N(C)S(C)(=O)=O)n2)cc1 [defactinib]
Procedure, shortened: as §1

[2] = compound: CNc1nc(-c2ccc3c(N)n[nH]c3c2)cc(N2C[C@@H](C(=O)NC3CCCCC3)CC[C@H]2C)n1
Procedure, shortened: as §1

encorafenib = compound: COC(=O)N[C@@H](C)CNc1nccc(-c2cn(C(C)C)nc2-c2cc(Cl)cc(NS(C)(=O)=O)c2F)n1 [encorafenib]
Procedure, shortened: as §1

[3] = compound: COC(=O)[C@H](CCSC)NC(=O)C1=C(C=C(C=C1)NC[C@H](CS)N)C2=CC=CC=C2
Procedure, shortened: as §1

alisertib = compound: COc1cc(Nc2ncc3c(n2)-c2ccc(Cl)cc2C(c2c(F)cccc2OC)=NC3)ccc1C(=O)O [alisertib]
Procedure, shortened: as §1

[4] = compound: COc1cc2nc(-c3cc(F)ccc3O)nc(N[C@@H]3CNC[C@H]3C(C)(C)O)c2cc1OC
Procedure, shortened: as §1

gefitinib = compound: COc1cc2ncnc(Nc3ccc(F)c(Cl)c3)c2cc1OCCCN1CCOCC1 [gefitinib]
Procedure, shortened: as §1

Measured: log2 fold change

SSB (UniProt E7ERC4)
inactive: alvocidib 0.132 | Tubastatin A 0.154 | [1] -0.072 | defactinib -0.285 | [2] -0.023 | encorafenib 0.081 | [3] 0.013 | alisertib -0.091 | [4] 0.095 | gefitinib 0.072

SKA1 (UniProt Q96BD8)
inactive: alvocidib -0.046 | Tubastatin A -0.064 | [1] 0.001 | defactinib 0.015 | [2] -0.008 | encorafenib 0.129 | [3] -0.055 | alisertib -0.017 | [4] 0.017 | gefitinib -0.006

SLC16A1 (UniProt P53985)
inactive: alvocidib -0.133 | Tubastatin A -0.012 | [1] 0.042 | defactinib -0.007 | [2] 0.024 | encorafenib -0.016 | [3] -0.059 | alisertib 0.045 | [4] 0.018 | gefitinib 0.032

SMC2 (UniProt O95347)
Chain of UniProt O95347 (O95347 whole entry, looked up): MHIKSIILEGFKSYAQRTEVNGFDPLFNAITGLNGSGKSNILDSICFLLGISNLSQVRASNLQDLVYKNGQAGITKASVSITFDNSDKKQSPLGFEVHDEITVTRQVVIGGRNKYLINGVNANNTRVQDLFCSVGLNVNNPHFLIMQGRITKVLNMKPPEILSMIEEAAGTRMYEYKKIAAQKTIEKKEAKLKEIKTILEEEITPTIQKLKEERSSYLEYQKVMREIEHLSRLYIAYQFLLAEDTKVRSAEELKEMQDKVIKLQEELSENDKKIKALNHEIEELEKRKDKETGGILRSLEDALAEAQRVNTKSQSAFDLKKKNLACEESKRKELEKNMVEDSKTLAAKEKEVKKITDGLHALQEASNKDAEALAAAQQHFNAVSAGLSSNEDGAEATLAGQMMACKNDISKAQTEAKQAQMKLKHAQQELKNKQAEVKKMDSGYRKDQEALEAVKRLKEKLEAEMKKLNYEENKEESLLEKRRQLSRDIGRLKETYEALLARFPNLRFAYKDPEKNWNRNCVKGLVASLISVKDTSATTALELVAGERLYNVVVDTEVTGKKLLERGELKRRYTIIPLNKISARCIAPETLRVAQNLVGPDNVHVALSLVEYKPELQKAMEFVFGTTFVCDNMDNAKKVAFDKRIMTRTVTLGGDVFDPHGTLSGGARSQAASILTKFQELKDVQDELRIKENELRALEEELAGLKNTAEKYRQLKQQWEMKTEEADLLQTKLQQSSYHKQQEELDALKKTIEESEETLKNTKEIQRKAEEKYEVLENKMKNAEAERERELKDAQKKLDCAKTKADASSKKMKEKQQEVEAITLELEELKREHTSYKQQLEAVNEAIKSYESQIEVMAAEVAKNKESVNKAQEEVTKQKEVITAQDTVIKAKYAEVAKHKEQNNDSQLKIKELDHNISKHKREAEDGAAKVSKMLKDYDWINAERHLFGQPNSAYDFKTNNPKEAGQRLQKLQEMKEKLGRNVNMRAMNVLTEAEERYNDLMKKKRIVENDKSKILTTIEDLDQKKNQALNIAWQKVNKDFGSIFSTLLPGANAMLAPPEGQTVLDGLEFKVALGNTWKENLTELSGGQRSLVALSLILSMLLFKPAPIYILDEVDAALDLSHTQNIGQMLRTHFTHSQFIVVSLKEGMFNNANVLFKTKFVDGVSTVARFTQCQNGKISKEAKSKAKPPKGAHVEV
inactive: alvocidib 0.039 | Tubastatin A -0.087 | [1] -0.004 | defactinib -0.003 | [2] -0.022 | encorafenib -0.005 | [3] 0.047 | alisertib 0.005 | [4] 0.003 | gefitinib -0.003

SMIM8 (UniProt Q96KF7)
inactive: alvocidib -0.01 | Tubastatin A 0.034 | [1] -0.041 | defactinib 0.034 | [2] 0.066 | encorafenib 0.028 | [3] 0.078 | alisertib 0.062 | [4] 0.014 | gefitinib -0.015

SLC20A1 (UniProt Q8WUM9)
Chain of UniProt Q8WUM9 (Q8WUM9 whole entry, looked up): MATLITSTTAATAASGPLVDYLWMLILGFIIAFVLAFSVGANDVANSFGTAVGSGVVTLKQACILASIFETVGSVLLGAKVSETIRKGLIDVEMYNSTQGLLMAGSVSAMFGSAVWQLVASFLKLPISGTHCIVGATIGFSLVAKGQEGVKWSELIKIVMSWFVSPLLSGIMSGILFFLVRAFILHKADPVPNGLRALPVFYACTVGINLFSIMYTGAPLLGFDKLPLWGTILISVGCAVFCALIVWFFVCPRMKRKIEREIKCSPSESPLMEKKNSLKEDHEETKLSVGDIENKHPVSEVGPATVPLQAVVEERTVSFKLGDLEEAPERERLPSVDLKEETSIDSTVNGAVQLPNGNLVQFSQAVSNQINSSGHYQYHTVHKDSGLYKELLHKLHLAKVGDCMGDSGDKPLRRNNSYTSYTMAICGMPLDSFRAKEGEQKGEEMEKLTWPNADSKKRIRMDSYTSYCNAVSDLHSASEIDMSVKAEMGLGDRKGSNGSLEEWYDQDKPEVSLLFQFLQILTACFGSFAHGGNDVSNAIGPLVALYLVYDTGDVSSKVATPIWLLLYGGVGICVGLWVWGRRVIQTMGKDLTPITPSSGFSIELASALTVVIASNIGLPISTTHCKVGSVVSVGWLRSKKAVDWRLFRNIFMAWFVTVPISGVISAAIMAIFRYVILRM
inactive: alvocidib 0.002 | Tubastatin A 0.054 | [1] -0.012 | defactinib -0.155 | [2] 0.016 | encorafenib -0.039 | [3] -0.057 | alisertib -0.026 | [4] 0.036 | gefitinib 0.05

SFR1 isoform 2 (UniProt Q86XK3)
Chain of UniProt Q86XK3 (Q86XK3 whole entry, looked up): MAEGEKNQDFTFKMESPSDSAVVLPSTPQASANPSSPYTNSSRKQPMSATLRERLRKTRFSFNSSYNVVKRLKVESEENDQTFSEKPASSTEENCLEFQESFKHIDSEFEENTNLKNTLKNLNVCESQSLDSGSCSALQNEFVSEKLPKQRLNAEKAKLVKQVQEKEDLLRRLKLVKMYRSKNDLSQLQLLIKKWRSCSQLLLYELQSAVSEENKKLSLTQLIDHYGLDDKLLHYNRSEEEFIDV
inactive: alvocidib -0.014 | Tubastatin A -0.003 | [1] -0.009 | defactinib -0.155 | [2] -0.005 | encorafenib 0.014 | [3] -0.007 | alisertib 0.004 | [4] -0.007 | gefitinib -0.03

SKA3 (UniProt Q8IX90)
inactive: alvocidib -0.035 | Tubastatin A -0.056 | [1] 0.03 | defactinib 0.035 | [2] 0.04 | encorafenib 0.023 | [3] -0.051 | alisertib 0.039 | [4] -0.012 | gefitinib 0.063

STK36 (UniProt Q9NRP7)
Chain of UniProt Q9NRP7 (Q9NRP7 whole entry, looked up): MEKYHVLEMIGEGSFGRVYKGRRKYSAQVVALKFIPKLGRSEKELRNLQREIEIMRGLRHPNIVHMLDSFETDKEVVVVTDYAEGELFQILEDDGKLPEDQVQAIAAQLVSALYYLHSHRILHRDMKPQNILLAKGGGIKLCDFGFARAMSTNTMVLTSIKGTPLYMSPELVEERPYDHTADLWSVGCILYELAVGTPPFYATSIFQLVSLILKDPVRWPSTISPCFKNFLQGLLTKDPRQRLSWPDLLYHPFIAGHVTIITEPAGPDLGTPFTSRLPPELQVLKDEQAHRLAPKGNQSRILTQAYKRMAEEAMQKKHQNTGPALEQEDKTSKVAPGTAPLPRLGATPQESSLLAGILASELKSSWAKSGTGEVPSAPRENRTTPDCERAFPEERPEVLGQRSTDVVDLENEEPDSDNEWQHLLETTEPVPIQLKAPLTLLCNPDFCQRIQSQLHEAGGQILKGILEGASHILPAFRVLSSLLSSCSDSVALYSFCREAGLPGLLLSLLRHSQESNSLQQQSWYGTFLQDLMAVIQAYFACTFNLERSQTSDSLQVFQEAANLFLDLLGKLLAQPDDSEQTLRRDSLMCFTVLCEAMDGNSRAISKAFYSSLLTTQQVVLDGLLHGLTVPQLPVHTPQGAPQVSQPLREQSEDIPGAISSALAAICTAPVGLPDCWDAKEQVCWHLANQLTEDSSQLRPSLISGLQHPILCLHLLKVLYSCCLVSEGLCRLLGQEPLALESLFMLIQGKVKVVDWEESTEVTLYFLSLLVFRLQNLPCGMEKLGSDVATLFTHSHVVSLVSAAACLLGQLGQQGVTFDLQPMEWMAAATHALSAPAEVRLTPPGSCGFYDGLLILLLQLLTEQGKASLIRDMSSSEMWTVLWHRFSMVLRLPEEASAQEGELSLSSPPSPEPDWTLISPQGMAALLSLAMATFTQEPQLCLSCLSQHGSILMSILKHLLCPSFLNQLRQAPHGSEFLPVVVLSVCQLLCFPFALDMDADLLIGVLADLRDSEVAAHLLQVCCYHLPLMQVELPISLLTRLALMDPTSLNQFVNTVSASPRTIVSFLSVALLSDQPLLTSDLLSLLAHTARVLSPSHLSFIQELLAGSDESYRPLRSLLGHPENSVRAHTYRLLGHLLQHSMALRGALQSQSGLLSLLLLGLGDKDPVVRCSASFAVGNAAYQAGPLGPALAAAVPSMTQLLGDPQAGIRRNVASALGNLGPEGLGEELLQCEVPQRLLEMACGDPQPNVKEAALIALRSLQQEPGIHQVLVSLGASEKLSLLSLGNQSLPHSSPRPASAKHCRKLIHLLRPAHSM
inactive: alvocidib -0.33 | Tubastatin A 0.331 | [1] -0.048 | defactinib -0.263 | [2] 0.528 | encorafenib -0.027 | [3] 0.042 | alisertib 0.081 | [4] 0.199 | gefitinib -0.093

SHC1 (UniProt P29353)
inactive: alvocidib 0.144

SLC25A38 (UniProt Q96DW6)
inactive: alvocidib -0.062 | Tubastatin A 0.014 | [1] -0.049 | defactinib 0.074 | [2] 0.06 | encorafenib -0.038 | [3] 0.321 | alisertib 0.044 | [4] 0.097 | gefitinib 0.094

SVIP (UniProt Q8NHG7)
inactive: alvocidib -0.014 | Tubastatin A 0.028 | [1] -0.017 | defactinib 0.025 | [2] 0.098 | encorafenib -0.042 | [3] -0.055 | alisertib 0.05 | [4] -0.039 | gefitinib -0.099

SULT1A1 (UniProt P50225)
Chain of UniProt P50225 (P50225 whole entry, looked up): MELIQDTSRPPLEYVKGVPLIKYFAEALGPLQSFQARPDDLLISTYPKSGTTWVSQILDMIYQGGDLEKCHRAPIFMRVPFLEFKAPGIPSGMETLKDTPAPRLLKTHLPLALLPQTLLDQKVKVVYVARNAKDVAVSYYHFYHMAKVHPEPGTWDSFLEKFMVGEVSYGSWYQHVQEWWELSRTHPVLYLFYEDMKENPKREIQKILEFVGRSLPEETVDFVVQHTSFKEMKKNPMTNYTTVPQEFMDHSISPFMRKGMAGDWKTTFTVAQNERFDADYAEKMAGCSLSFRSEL
inactive: alvocidib 0.031 | Tubastatin A -0.043 | [1] 0.018 | defactinib -0.11 | [2] 0.06 | encorafenib 0.026 | [3] 0.017 | alisertib 0.036 | [4] -0.005 | gefitinib -0.011

STIM1 (UniProt Q13586)
inactive: alvocidib 0.008 | Tubastatin A -0.056 | [1] -0.041 | defactinib -0.018 | [2] 0.024 | encorafenib 0.003 | [3] -0.016 | alisertib 0.008 | [4] -0.106 | gefitinib -0.013

SMN1 (UniProt Q16637)
inactive: alvocidib -0.05 | Tubastatin A -0.173 | [1] 0.017 | defactinib -0.023 | [2] -0.01 | encorafenib 0.03 | [3] 0.149 | alisertib 0.062 | [4] -0.024 | gefitinib -0.064

STUB1 (UniProt Q9UNE7)
inactive: alvocidib -0.012 | Tubastatin A -0.193 | [1] 0.003 | defactinib -0.029 | [2] 0.026 | encorafenib -0.025 | [3] 0.135 | alisertib 0.003 | [4] 0.007 | gefitinib -0.003

SYNE2 isoform 2 (UniProt Q8WXH0)
inactive: alvocidib -0.415 | Tubastatin A 0.143 | [1] -0.117 | defactinib -0.139 | [2] -0.003 | encorafenib -0.036 | [3] 0.004 | alisertib 0.037 | [4] 0.034 | gefitinib -0.059

SNX6, A0A0A0MRI2
inactive: alvocidib 0.076 | Tubastatin A -0.051 | [1] 0.004 | defactinib 0.008 | [2] -0.024 | encorafenib 0.007 | [3] 0.171 | alisertib -0.008 | [4] -0.003 | gefitinib -0.01

STK26 (UniProt Q9P289)
inactive: alvocidib 0.027 | Tubastatin A -0.041 | [1] 0.003 | defactinib 0.008 | [2] -0.06 | encorafenib 0.001 | [3] 0.009 | alisertib -0.004 | [4] 0.022 | gefitinib -0.016

SMTN isoform 6 (UniProt P53814)
inactive: alvocidib -0.04 | Tubastatin A -0.019 | [1] 0.071 | defactinib -0.103 | [2] -0.013 | encorafenib -0.002 | [3] -0.085 | alisertib 0.055 | [4] -0.005 | gefitinib 0.005

STAT2 (UniProt P52630)
inactive: alvocidib 0.02 | Tubastatin A -0.183 | [1] 0.016 | defactinib -0.03 | [2] -0.018 | encorafenib 0.023 | [3] -0.014 | alisertib 0.006 | [4] 0.004 | gefitinib -0.023

SLC27A4 (UniProt Q6P1M0)
inactive: alvocidib -0.019 | Tubastatin A -0.021 | [1] -0.009 | defactinib -0.157 | [2] -0.062 | encorafenib 0.135 | [3] 0.006 | alisertib 0.039 | [4] 0.062 | gefitinib -0.067

SH3BP5L (UniProt Q7L8J4)
Chain of UniProt Q7L8J4 (Q7L8J4 whole entry, looked up): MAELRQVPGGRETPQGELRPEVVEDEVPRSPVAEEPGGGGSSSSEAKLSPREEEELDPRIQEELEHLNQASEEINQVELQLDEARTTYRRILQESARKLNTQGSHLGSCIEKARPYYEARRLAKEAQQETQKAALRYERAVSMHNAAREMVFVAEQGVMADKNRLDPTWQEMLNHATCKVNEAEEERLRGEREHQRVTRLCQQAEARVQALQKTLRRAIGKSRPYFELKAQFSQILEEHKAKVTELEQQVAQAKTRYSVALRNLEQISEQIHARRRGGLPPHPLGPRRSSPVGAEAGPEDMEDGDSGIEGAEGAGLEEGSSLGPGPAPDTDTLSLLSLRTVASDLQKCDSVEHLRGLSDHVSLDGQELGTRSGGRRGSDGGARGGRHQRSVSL
inactive: alvocidib -0.003 | Tubastatin A -0.012 | [1] 0.036 | defactinib -0.003 | [2] -0.015 | encorafenib 0.058 | [3] -0.047 | alisertib 0.021 | [4] 0.015 | gefitinib 0.001

SRPK1 (UniProt Q96SB4)
inactive: Tubastatin A -0.062 | [1] 0.189 | defactinib 0.106 | [2] 0.008 | encorafenib -0.029 | [3] 0.102 | alisertib 0.006 | [4] 0.015 | gefitinib 0.018
active: alvocidib 0.286

SF3B6 (UniProt Q9Y3B4)
Chain of UniProt Q9Y3B4 (Q9Y3B4 whole entry, looked up): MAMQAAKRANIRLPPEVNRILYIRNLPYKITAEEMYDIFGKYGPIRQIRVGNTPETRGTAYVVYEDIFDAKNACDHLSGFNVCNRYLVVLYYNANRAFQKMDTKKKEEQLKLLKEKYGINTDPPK
inactive: alvocidib 0.05 | Tubastatin A -0.037 | [1] 0.016 | defactinib 0.017 | [2] 0.071 | encorafenib 0.014 | [3] -0.003 | alisertib -0.011 | [4] -0.027 | gefitinib -0.172

TAPT1 (UniProt Q6NXT6)
inactive: alvocidib -0.101 | Tubastatin A 0.037 | [1] -0.086 | defactinib 0.047 | [2] 0.056 | encorafenib 0.053 | [3] -0.074 | alisertib -0.016 | [4] -0.006 | gefitinib 0.055

SYPL1 (UniProt Q16563)
Chain of UniProt Q16563 (Q16563 whole entry, looked up): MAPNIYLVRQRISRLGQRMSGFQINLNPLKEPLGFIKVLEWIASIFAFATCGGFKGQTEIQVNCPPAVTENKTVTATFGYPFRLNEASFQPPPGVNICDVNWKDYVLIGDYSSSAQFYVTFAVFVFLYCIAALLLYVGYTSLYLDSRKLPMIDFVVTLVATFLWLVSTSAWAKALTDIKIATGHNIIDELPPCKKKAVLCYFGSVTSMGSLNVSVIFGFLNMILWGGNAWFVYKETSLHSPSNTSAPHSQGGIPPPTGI
inactive: alvocidib -0.132 | Tubastatin A 0.057 | [1] -0.007 | defactinib -0.014 | [2] 0.029 | encorafenib 0.013 | [3] -0.022 | alisertib 0.016 | [4] 0.012 | gefitinib -0.033

TADA3 (UniProt O75528)
Chain of UniProt O75528 (O75528 whole entry, looked up): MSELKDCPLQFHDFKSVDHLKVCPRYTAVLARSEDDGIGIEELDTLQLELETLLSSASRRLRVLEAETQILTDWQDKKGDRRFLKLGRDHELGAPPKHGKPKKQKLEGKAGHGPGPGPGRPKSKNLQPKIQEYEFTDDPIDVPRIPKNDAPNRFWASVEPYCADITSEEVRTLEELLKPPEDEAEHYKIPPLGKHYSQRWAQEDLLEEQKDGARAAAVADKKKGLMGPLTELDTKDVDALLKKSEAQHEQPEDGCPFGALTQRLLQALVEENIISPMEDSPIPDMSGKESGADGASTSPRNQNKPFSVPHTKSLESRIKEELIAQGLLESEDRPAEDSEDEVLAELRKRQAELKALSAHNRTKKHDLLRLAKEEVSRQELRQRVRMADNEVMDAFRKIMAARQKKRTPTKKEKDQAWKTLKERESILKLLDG
inactive: alvocidib 0.001 | Tubastatin A -0.04 | [1] 0.044 | defactinib -0.007 | [2] 0.06 | encorafenib 0.029 | [3] -0.024 | alisertib 0 | [4] 0.001 | gefitinib 0.03

SH3BGRL2 (UniProt Q9UJC5)
inactive: alvocidib 0.067 | Tubastatin A 0.031 | [1] 0.05 | defactinib 0.039 | [2] 0.061 | encorafenib -0.066 | [3] 0.027 | alisertib -0.013 | [4] -0.001 | gefitinib -0.001

STK39 (UniProt Q9UEW8)
inactive: alvocidib 0.011 | Tubastatin A -0.128 | [1] -0.015 | defactinib 0 | [2] -0.026 | encorafenib -0.021 | [3] 0.164 | alisertib -0.055 | [4] 0.02 | gefitinib 0.028
